Bioassay records (PubChem BioAssay)
Shown are actives, neighbours in structure and some others; about 2.3% of the full set was active somewhere.
GLP1R inv ag: acts as inverse agonist at human GLP-1 receptor; hit rate 1.6% among 410,000; HEK293 GLP-1R CRE-luciferase, luminescence, 24 h; GLP-1R form is constitutively active; Potency, µM (series often up to 38.3 µM), without a hit: top-dose activity change, negative = inhibition, hits mostly inhibitors; P43220; also: % is scaled to controls: 0 for no effect and ±100 for the full control effect; nearly all actives have a fitted effect of over 55% in size
Target sequence (P43220 whole entry, looked up): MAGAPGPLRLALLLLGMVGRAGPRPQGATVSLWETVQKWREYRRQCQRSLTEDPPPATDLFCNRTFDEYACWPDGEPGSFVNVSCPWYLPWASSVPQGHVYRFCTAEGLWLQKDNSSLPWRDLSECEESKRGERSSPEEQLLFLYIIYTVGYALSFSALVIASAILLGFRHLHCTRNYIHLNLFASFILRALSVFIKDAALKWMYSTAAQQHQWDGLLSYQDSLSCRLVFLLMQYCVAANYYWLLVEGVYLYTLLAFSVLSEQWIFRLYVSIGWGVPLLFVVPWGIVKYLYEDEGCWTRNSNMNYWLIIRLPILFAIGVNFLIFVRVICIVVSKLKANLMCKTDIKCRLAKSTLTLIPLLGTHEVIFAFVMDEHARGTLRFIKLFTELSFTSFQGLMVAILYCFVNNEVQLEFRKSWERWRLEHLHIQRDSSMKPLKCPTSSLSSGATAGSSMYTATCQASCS
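qHTS in 1536-well format: reporter HEK293 cells expressing constitutive GLP-1R activity in DMEM + 10% Nu serum, 24 hr with compounds at 37 deg C, luminescence read after 12 min with detection reagent.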
ALOX12 inh: ALOX12 (human) lipoxygenase inhibition. P18054. purified 12hLO, xylenol orange hydroperoxide absorbance. Potency, µM (highest dose often 108 µM), for the others: top-dose activity change, negative = inhibition, most hits filed as inhibitors. hit rate 1.1% among 580,000; also: % is scaled to controls: 0 for no effect and ±100 for the full control effect
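Purified human 12hLO at 150 nM in 25 mM Hepes, 0.01% Triton X-100, pH 7.0, preincubated 15 min at room temperature with compound. Reaction started with 40 uM arachidonic acid, 30 min at room temperature. Hydroperoxide measured by Fe-xylenol orange, 573/405 nm absorbance ratio.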
GLS inh: inhibitors of human glutaminase (GLS). O94925. GLS enzymatic activity, qHTS titration. Potency, µM (highest dose often 45.5 µM), for the others: at the highest dose activity change, negative = inhibition, hits mostly inhibitors. hit rate 0.21% among 410,000. AID 624170; also: % is scaled to controls: 0 for no effect and ±100 for the full control effect
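hKGA in 45 mM KH2PO4 (pH 8.2), 0.02% Tween-20 with compound, then 1mM L-Glutamine (stock as added) plus glutamate oxidase/HRP/Amplex red coupling mix. Fluorescence read initially and after 30 min at RT; signal change reflects glutamate formation.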
GRP78 ERSR act: inducers of ER stress response in human glioma cells | U87-MG GRP78 promoter luciferase reporter, 16 h | Potency, µM, without a hit: at the highest dose activation, usual class: activators | hit rate 0.02% among 420,000 | AID 602332; also: series mostly up to about 76 µM; % of control where 0% means no effect; nearly all actives have a fitted effect of over 35% in size
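Stably transfected U87-MG human glioma cells carrying a GRP78-based luminescent sensor were seeded at 1000 cells/well, pin-dosed with compounds and incubated 16 h. Luciferase reagent was then added, and end-point luminescence was read after 10 min at room temperature.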
GLP-1R agonist: GLP-1 receptor (human) agonism; P43220; HEK293 GLP-1R CRE-luciferase, luminescence, 4-6 h; cells express a hypersensitive GLP-1R form; Potency, µM (top dose mostly 45.6 µM), for the others: top-dose activation, actives largely listed as activators; hit rate 0.007% among 380,000; also: % of control where 0% means no effect
PTHR1 agonist: activates the human parathyroid hormone receptor PTHR1 | AID 743266 | Q03431 | hit rate 0.075% among 410,000 | Potency, µM (highest dose often 115 µM), for the others: top-dose activation, usual class: activators | HEK293 GP2 PTHR1 cells, GloSensor cAMP luminescence, 1 h; also: nearly all actives have a fitted effect of over 55% in size
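HEK-293-derived GP2 cells expressing PTHR1 and a GloSensor cAMP reporter, 3,000/well, plated overnight, given luciferin plus IBMX (each 0.5 mM as added) for 1 h at 37 °C, then compound for 1 h at 37 °C. Luminescence was read after 15 min at room temperature.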
* = called active by the depositor; i = inactive; ? = inconclusive; / = no result given; [ ] = another dose, or the depositor's remark. Calls follow the shape of the dose curve; as a rule, active = well fitted curve in the direction sought with a large enough effect; inconclusive = small, poorly fitted or top-dose-only effect, or another doubt; inactive = no such curve, though single readings can be large; an effect the other way counts as inactive or inconclusive. Potency is read from the fitted curve at half-maximal effect.

SMILES	GLP1R inv ag	ALOX12 inh	GLS inh	GRP78 ERSR act	GLP-1R agonist	PTHR1 agonist
CCOc1ccc(CC(=O)N2CCC(Cc3nc(-c4ccc(OC)cc4)no3)CC2)cc1OCC	/	-20%	/	/	/	/
[O-]/C(=C(\C(=S)Nc1ccc(SC(F)F)cc1)[n+]1ccccc1)c1ccc(Cl)cc1Cl	1.1µM*	?	6%	-2%	5%	-27%
CN(C)C1(CNC(=O)c2cccc(S(=O)(=O)NCc3ccccc3)c2)CCCCC1	?	-1%	4%	-4%	2%	32µM*
CCN(CC)S(=O)(=O)c1ccc2c(c1)CC(C(=O)NCCc1ccc(SC)cc1)N2C(C)=O (configuration not stated)	/	18%	/	/	/	/
COc1ccc(C)cc1NC(=O)C(=O)c1cn(CC(=O)N2CCOCC2)c2ccccc12	/	52%	/	/	/	/
CC(=O)Nc1ccc(-c2csc(NC3CC3)n2)c(F)c1	/	14µM*	/	/	/	/
CCOc1cc(OCC)cc(C(=O)Nc2ccc(Br)c(C)n2)c1	/	-13%	/	/	/	/
COc1ccc(-c2cc(N3CCCC(NC(=O)c4ccc(Br)o4)C3)n[nH]2)cc1 (configuration not stated)	/	32%	/	/	/	/
COc1cc(/C=C2\SC(=S)N(C(C(=O)O)c3ccccc3)C2=O)cc(OC)c1OC (configuration not stated)	-4%	?	-9%	32µM*	2%	-43%
Cc1ccc(Nc2nc(-c3ccc(C)cc3C)cs2)cc1	/	6.3µM*	/	/	/	/
CCC(C)NC(=O)COc1ncnc2ccccc12 (configuration not stated)	/	-11%	/	/	/	/
O=C(O)C1CCCN1S(=O)(=O)c1ccc(Br)s1 (configuration not stated) (tested in a mixture with another compound)	-1%	-4%[57.4 µM]	14%	-7%	-4%	-4%
O=C(CN1CCCC1)N1c2ccccc2Sc2ccccc21	-3%	0%	-4%	-4%	-4%	i
CCCCOCCCNS(=O)(=O)c1ccccc1	-7%	-8%	10%	2%	10%	-7%[57.5 µM]
CC(C)COc1cccc(C(=O)Nc2ccc(CN3CCOCC3)cc2)c1	8.9µM*	70%	1%	-1%	7%	-83%
Cc1ccc2oc(C(=O)N(Cc3cccc(Cl)c3)C3CCS(=O)(=O)C3)cc(=O)c2c1 (configuration not stated)	/	-1%	/	/	/	/
CCCCCCCCCCCC(=O)N/N=C/c1ccc(C(C)(C)C)cc1	/	-1%	/	/	/	/
N#CCCn1cc(/C=N/NC(N)=S)c(-c2ccccc2)n1	?	25µM*	-11%	-3%	14%	i
Cc1cccc(NC(=O)CCN2CCN(Cc3cccc4ccccc34)CC2)c1	/	28µM*	/	/	/	/
O=C(NCC(c1ccco1)N1CCc2ccccc21)C(=O)Nc1ccc(F)cc1F (configuration not stated)	4µM*	?	12%	-5%	-5%	-19%
CC(C)(C)C1CCC(=NNC(=O)C2CC2)CC1 (configuration not stated)	/	9%	/	/	/	/
CN(C)CCNc1nc(-c2ccco2)c2c(c1C#N)CC(C)(C)OC2	0%	-6%	-12%	-4%	1%	-7%
Cc1ccc(OCCSc2nc3ccc(NC(=O)c4cccs4)cc3s2)cc1	0%	-9%	-19%	-2%	/	19%
CCOC(=O)C(N)c1c(C)nn(-c2cccc(C(F)(F)F)c2)c1C (configuration not stated)	/	-41%	/	/	/	/
CN(C)c1ccc(C(=S)Nc2ccccc2)cc1	?	-14%	23%	-6%	7%	-17%
SMILES	GLP1R inv ag	ALOX12 inh	GLS inh	GRP78 ERSR act	GLP-1R agonist	PTHR1 agonist
O=C(O)CNS(=O)(=O)c1ccc2c(c1)Cc1cc(S(=O)(=O)NCC(=O)O)ccc1-2	2%	8.9µM*	2%	-2%	-5%	i
Cc1cc2c(cc1C)C(c1ccccc1OC(C)C)CC(=O)N2 (configuration not stated)	10µM*	-29%	-3%	1%	3%	-3%
Oc1cccc2c(N=Cc3ccc(F)c(F)c3)cccc12	/	22µM*	/	/	/	/
CCc1ccc2[nH]c(=O)c(CN(CCN(C)C)C(=O)Nc3ccccc3)cc2c1	8.9µM*	10%	-3%	-5%	3%	-17%[57.5 µM]
CCOC(=O)C1=C(C)NC2=C(C(=O)c3ccccc32)C1c1ccc([N+](=O)[O-])o1 (configuration not stated)	-17%	28µM*	?	-2%	-15%	-9%
COc1ccc(CN2CCN(C/C=C/c3ccccc3)CC2)c(OC)c1OC	/	0.56µM*	/	/	/	/
CN(C)c1ccc(NC(=S)c2ccccn2)cc1	5.6µM*	?	18%	-15%	-16%	-24%
S=C1NC2=C(CCc3ccccc32)C(c2ccccc2)N1 (configuration not stated)	/	16µM*	/	/	/	/
Fc1ccc(NC(=S)NN=Cc2ccccc2Cl)cc1	?	50µM*	2%	0%	19%	-11%
CC1CCN(CCOc2ccc(Cl)c(Cl)c2)CC1	?	?	2%	1%	-1%	-8%
CN(C)C1=C(C(=O)Nc2ccc(F)cc2)S(=O)(=O)c2ccccc21	/	2%	/	/	/	/
O=S(=O)(Nc1cccc2c1CCCC2)c1ccccc1Cl	/	131%	/	/	/	/
C=CCNC(=S)N/N=C/c1ccc(N(CC)Cc2ccccc2)cc1	?	50µM*	17%	-3%	1%	i
O=C(Nc1ccc2nc(SCc3cccc4ccccc34)sc2c1)c1ccc(Cl)cc1	/	28µM*	/	/	/	/
Cc1ccc(/C=c2\sc3nc(-c4ccco4)nn3c2=O)o1	-1%	/	67%	-4%	-29%	-22%
Clc1ccc(-c2csc(Nc3ccccc3)[n+]2Cc2ccco2)c(Cl)c1	2.8µM*	?	-6%	0%	-5%	-38%
O=C1OCCN1C(=O)[C@H]1[C@H](c2ccc([N+](=O)[O-])cc2)C(c2cccc(Cl)c2)=NN1c1ccc(Br)cc1	?	?	-3%	-2%	-3%	-8%
O=C(N/N=C/c1ccc(O)cc1O)c1ccncc1	?	21%	13µM*	0%	-1%	i
CC(C)CN(Cc1c(O)ccc2ccccc12)CC(C)C	-32%	40µM*	0%	-2%	1%	-8%
Cc1ccc(NS(=O)(=O)c2ccc(/C=C/C(=O)O)cc2)cc1Cl	36%	-8%	5%	-1%	0%	-11%
Cc1ccc(S(=O)(=O)Nc2ccccc2CNc2ncc(Br)cc2Br)cc1	10µM*	0%	-1%	-3%	-2%	-9%
CC12CC3(C)CC(C)(C1)CC(NC(=O)N1CCCC1)(C2)C3	10µM*	-1%	-15%	-7%	-5%	i
CC(C)(C)NC(=O)C(c1ccc(C#N)cc1)n1c(=O)c(-c2ccco2)nc2ccccc21 (configuration not stated)	8%	?	/	/	/	i
CCCOc1cccc(C(=O)NC(=S)Nc2cccc(NC(=O)c3ccccc3Cl)c2)c1	32%	13µM*	5%	-2%	-10%	-19%
